Among all 360,000 compounds or so, about 1,200 (0.33%) were called active. Many of the other results were omitted from the sample, so actives are more common in it than they were. Unmarked numbers belong to inactive results.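 How the source made its calls: active means activation above the run's mean compound activation plus 3 SD (cut at about 16% in these data); inactive means the rest.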
What follows are compounds tested against Muscarinic acetylcholine receptor M1 (Homo sapiens) (UniProt P11229) (assay: CHRM1 activation via calcium signal – Fluo-8 calcium fluorescence, CHO-K1 cells, HTS, primary screen (AID 588814;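 further: peak over basal fluorescence ratio within a 140 s kinetic read after compound addition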)). Details: CHO-K1 hM1, Fluo-8 calcium fluorescence, agonist mode; at 3 µM; hits give high values; 0% DMSO, 100% acetylcholine EC100.
Chain of Muscarinic acetylcholine receptor M1 (Homo sapiens) (P11229 whole entry, looked up): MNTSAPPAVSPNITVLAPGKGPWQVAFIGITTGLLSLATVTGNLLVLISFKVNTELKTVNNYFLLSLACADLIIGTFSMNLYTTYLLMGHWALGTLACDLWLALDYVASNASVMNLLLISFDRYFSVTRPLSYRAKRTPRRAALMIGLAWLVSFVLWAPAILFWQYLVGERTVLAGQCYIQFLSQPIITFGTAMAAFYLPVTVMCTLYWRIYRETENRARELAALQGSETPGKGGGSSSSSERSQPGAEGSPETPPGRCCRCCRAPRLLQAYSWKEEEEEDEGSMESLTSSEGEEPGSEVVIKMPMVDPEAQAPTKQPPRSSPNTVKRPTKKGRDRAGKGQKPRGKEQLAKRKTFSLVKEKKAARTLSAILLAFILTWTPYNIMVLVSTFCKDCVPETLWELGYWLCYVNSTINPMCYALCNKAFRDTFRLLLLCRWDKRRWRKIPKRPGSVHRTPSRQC
`O=C(CCN1CCN(c2ccccc2)CC1)NNC(=S)Nc1ccccc1` showed an activation of -3%.
With `COc1ccc(C(=O)NC(=S)NNC(=O)CCc2ccccc2)cc1` the activation was 34.7% (active).
`Cc1ccc(S(=O)(=O)NCc2nc3ccccc3c(=O)n2N)cc1` gave an activation of -0.65%.
`COc1ccc(CCNC2=C(Cl)C(=O)N(Cc3ccccc3)C2=O)cc1OC` was tested, and the activation was -3.94%.
`CCc1ccc(-c2cc3c(=O)n(CC(=O)NCCCN4CCN(Cc5ccccc5)CC4)nc(C)n3n2)cc1` gave an activation of 0.73%.
Compound `O[C@H]1C[C@H](c2ccc(Cl)cc2)N(Cc2cccs2)C[C@@H]1n1cc(C2CC2)nn1` has an activation of 1.89%.
`O=C(N/N=C/c1ccsc1)c1cc(O)cc(O)c1` showed an activation of -1.35%.
In the case of `O=C(COc1ccc(Cl)cc1)Nc1ccccc1CO`, the activation is reported as -3.25%.
`CC1(C)CCc2nc(SCc3ccccc3)c(C#N)cc2C1` gave an activation of -1.01%.
`Cc1cc(SCC(=O)NCCN2C(=O)CSC2=O)nc2ccccc12` was tested, and the activation was -9.92%.
With `CC(C[N+](C)(C)C)OC(N)=O` (centres undefined) the activation was 87.5% (active).
With `CCN(CC)c1ccc2oc(=O)c(C)nc2c1` the activation was 49% (active).
In the case of `CCOC(=O)C1CCCN(C(=O)c2cccc3ccccc23)CC1` (centres undefined), the activation is reported as -0.09%.
Work on `CC(=O)NC(=S)NNC(=O)c1ccc(Br)cc1` yielded an activation of -8.87%.
`Cc1ccc2oc(=O)ccc2c1` gave an activation of -4.21%.
In the case of `CN(C(=O)CN1C(=O)NC(C)(CCc2ccccc2)C1=O)c1ccccc1` (centres undefined), the activation is reported as -0.73%.
Work on `CCc1nc2c(OCCOc3ccccc3)cccn2c1N(C=O)Cc1ccc(OC)cc1` yielded an activation of -6.89%.
`COc1cc(OC)c(-n2cc(-c3ccc(Cl)cc3)[nH]c2=O)cc1Cl` was tested, and the activation was 58% (active).
In the case of `COc1ccc(NC(=O)Cn2nnc(C(=O)NCCc3ccc(OC)c(OC)c3)c2N)cc1`, the activation is reported as -1.8%.
`Cc1ccc(O)c(NC(=S)NC(=O)COc2ccc(Br)cc2)c1` was tested, and the activation was 33.4% (active).
`Cc1ccc(NS(=O)(=O)c2ccc3c(c2)NC(=O)CO3)cc1` was tested, and the activation was 2.14%.
With `Cc1ccc(NS(=O)(=O)c2cc3c(cc2Br)NC(=O)CO3)cc1C` the activation was 21.6% (active).
With `CC1=NCCN1S(=O)(=O)c1ccc(Br)c(C)c1` the activation was -3.91%.
With `O=S1(=O)C[C@@H](N2CCN(CCO)CC2)[C@H](COCc2ccccc2)N1` the activation was 17.3% (active).
`CC(Oc1ccccc1)C(=O)Nc1oc(-c2ccco2)c(-c2ccco2)c1C#N` (centres undefined) gave an activation of -4.2%.
`COCCNC(=O)C1CCCN(Cc2ccccc2Cl)CC1` (centres undefined) was tested, and the activation was -7.52%.
`CCCc1ccc(OCC(=O)NNC(=S)NC(=O)c2ccco2)cc1` gave an activation of 4.47%.
In the case of `CC1Cc2ccccc2N1CC(=O)Nc1ccc2c(c1)OC(F)(F)O2` (centres undefined), the activation is reported as -7.22%.
Compound `NS(=O)(=O)c1ccc(NC(=O)COC(=O)CCc2c[nH]c3ccccc23)cc1` has an activation of -0.53%.
Work on `Cc1nc([N+](=O)[O-])c(NCCCO)n1Cc1ccccc1` yielded an activation of -5.22%.
In the case of `O=C(N/N=C1\CCSC1)c1cc(Cl)ccc1O`, the activation is reported as -0.13%.
Compound `CCOc1ccc(NS(=O)(=O)c2ccc(C(=O)NC3CCN(Cc4ccccc4)CC3)cc2)cc1` has an activation of -4.76%.
`CCOc1c(N2CCCCC2)c(=O)c1=O` showed an activation of -7.26%.
For `CCCN(C(=O)c1nc2nccc(C)n2n1)c1c(N)n(Cc2ccccc2)c(=O)[nH]c1=O`, the activation was -3.03%.
`O=C(CNc1cccc(S(=O)(=O)N2CCCCC2)c1)Nc1ccccc1F` was tested, and the activation was 2.04%.
Compound `COc1ccc(C(=O)NC(=O)CSc2nnc(-c3ccco3)n2-c2ccccc2)cc1` has an activation of -3.2%.
In the case of `O=C(NCCc1c[nH]c2ccccc12)C1CCN(Cc2ccc(Br)cc2)CC1`, the activation is reported as -4.6%.
`CC(C)C[C@H]1CN=C(Nc2ccccc2)N1CC1CCCCC1` showed an activation of -8.04%.
In the case of `O=C(NNC(=S)NC(=O)c1cn(-c2ccccc2)nc1-c1ccccc1)c1ccncc1`, the activation is reported as 16.6% (active).
For `O=S(=O)(c1cccs1)N1CCN(CCOc2ccccc2)CC1`, the activation was -2.7%.
For `O=C(CCc1ccccc1)NNC(=O)COc1ccc(Cl)cc1`, the activation was 1.21%.
Work on `Cc1ccc(-n2nc3c(c2NC(=O)CCC2CCCCC2)CS(=O)C3)cc1` (centres undefined) yielded an activation of -1.89%.
`CC(=O)Nc1cccc(-c2ccnc3c2CC(C)(C(=O)NCc2ccccc2)O3)c1` (centres undefined) was tested, and the activation was -0.77%.
`CCCCN1CC(COCc2ccccc2)OCCS1(=O)=O` (centres undefined) was tested, and the activation was -4.53%.
Work on `COc1ccc(CN2C(=O)C(CC(=O)NCCCCc3ccccc3)CC(C(=O)N3CCOCC3)=C2C)cc1` (centres undefined) yielded an activation of 3.01%.
For `Cc1ccc(NC(=O)CN2C(=O)NC(C)(c3ccc(Cl)cc3)C2=O)c(Br)c1` (centres undefined), the activation was 17.6% (active).
`O=C(Cn1ncc2c3ccccc3n(Cc3ccccc3)c2c1=O)NCc1ccccn1` was tested, and the activation was -0.49%.
In the case of `CSCc1cc(N(C)C)nc(SCc2ccc(Cl)cc2Cl)n1`, the activation is reported as 1.65%.
`O=C(OCCN=C1NS(=O)(=O)c2ccccc21)c1cccc([N+](=O)[O-])c1` gave an activation of -1.9%.
In the case of `O=C(COC(=O)c1ccc(Cl)nc1)NCc1ccc2c(c1)OCO2`, the activation is reported as -4.12%.
In the case of `Cc1nn(-c2ccccc2)c(NC(=O)c2cccs2)c(-c2ccc(Cl)cc2)c1=O`, the activation is reported as -7.73%.
With `C[C@H]1CN([C@@H](C)CO)C(=O)c2cc(C3=CCCCC3)cnc2O[C@@H]1CN(C)C(=O)Cc1ccccc1` the activation was -6.56%.
With `O=C(Cn1cnc2ccccc2c1=O)NCC1COc2ccccc2O1` (centres undefined) the activation was -0.06%.
For `COc1ccc(C(=O)NNC(=S)NC(=O)c2ccccc2)cc1`, the activation was 34.3% (active).
For `O=C(NC1CCCCC1)N1CCc2[nH]c3ccccc3c2C1`, the activation was 18.1% (active).
Compound `CCn1c(COc2c(C)cccc2C)nnc1SCc1nc2ccccc2c(=O)[nH]1` has an activation of -4.55%.
Compound `CN(C)CCNC(=O)c1ccc(Cl)c2cc3ccccc3nc12` has an activation of -6.82%.
In the case of `Cn1cc(C2OC(=O)c3ccccc32)c2ccccc21` (centres undefined), the activation is reported as 0.52%.
With `Cc1cc(C)c(S(=O)(=O)N2CCC(C(=O)OCc3c(C)noc3C)CC2)c(C)c1` the activation was -3.3%.

— PubChem BioAssay AID588814 (The Scripps Research Institute Molecular Screening Center, 2011)
